Measured values reported in the supplement of paper PMC4466140.

target: AgAbp1; test: SPOT peptide array binding signal intensity (averaged, normalized) (arbitrary units (background-subtracted, floor 0; scale differs between SH3 domains)); higher = stronger binding of the SH3 domain to the peptide
Procedure, shortened: (§1)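 Detection of bound protein relied on anti-GST antibody, an HRP anti-mouse secondary and luminol, with imaging and quantification in Genespotter. The bound protein was GST-fused SH3 domains from four yeast species, incubated at 10 μg/ml overnight at 4°C in TBS-based blocking buffer on cellulose membranes carrying synthetic 15-mer peptides with cysteines replaced by serines. Binding signal is normalized, background-subtracted spot intensity averaged over replicates, in arbitrary units that differ between domains.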

Binder	SPOT peptide array binding signal intensity
IAPIPMPKPNPTHIS	≤ 0

target: AgBbc1; test: as above
Procedure, shortened: as §1

Binder	SPOT peptide array binding signal intensity
IAPIPMPKPNPTHIS	≤ 0

target: AgBem1-D1; test: as above
Procedure, shortened: as §1

Binder	SPOT peptide array binding signal intensity
IAPIPMPKPNPTHIS	7

target: AgBzz1-D1; test: as above
Procedure, shortened: as §1

Binder	SPOT peptide array binding signal intensity
IAPIPMPKPNPTHIS	≤ 0

target: AgBzz1-D2; test: as above
Procedure, shortened: as §1

Binder	SPOT peptide array binding signal intensity
IAPIPMPKPNPTHIS	4

target: AgCyk3; test: as above
Procedure, shortened: as §1

Binder	SPOT peptide array binding signal intensity
IAPIPMPKPNPTHIS	≤ 0

target: AgFus1; test: as above
Procedure, shortened: as §1

Binder	SPOT peptide array binding signal intensity
IAPIPMPKPNPTHIS	44.5

target: AgHof1; test: as above
Procedure, shortened: as §1

Binder	SPOT peptide array binding signal intensity
IAPIPMPKPNPTHIS	≤ 0

target: AgHse1; test: as above
Procedure, shortened: as §1

Binder	SPOT peptide array binding signal intensity
IAPIPMPKPNPTHIS	12

target: AgLsb1; test: as above
Procedure, shortened: as §1

Binder	SPOT peptide array binding signal intensity
IAPIPMPKPNPTHIS	≤ 0

target: AgLsb4; test: as above
Procedure, shortened: as §1

Binder	SPOT peptide array binding signal intensity
IAPIPMPKPNPTHIS	≤ 0

target: AgMyo5; test: as above
Procedure, shortened: as §1

Binder	SPOT peptide array binding signal intensity
IAPIPMPKPNPTHIS	≤ 0

target: AgNbp2; test: as above
Procedure, shortened: as §1

Binder	SPOT peptide array binding signal intensity
IAPIPMPKPNPTHIS	61.5

target: AgRvs167; test: as above
Procedure, shortened: as §1

Binder	SPOT peptide array binding signal intensity
IAPIPMPKPNPTHIS	0.333

target: AgSho1; test: as above
Procedure, shortened: as §1

Binder	SPOT peptide array binding signal intensity
IAPIPMPKPNPTHIS	32

target: AgSla1-D1-D2; test: as above
Procedure, shortened: as §1

Binder	SPOT peptide array binding signal intensity
IAPIPMPKPNPTHIS	≤ 0

target: AgSla1-D3; test: as above
Procedure, shortened: as §1

Binder	SPOT peptide array binding signal intensity
IAPIPMPKPNPTHIS	4.5

target: CaAbp1-D1; test: as above
Procedure, shortened: as §1

Binder	SPOT peptide array binding signal intensity
IAPIPMPKPNPTHIS	≤ 0

target: CaAbp1-D2; test: as above
Procedure, shortened: as §1

Binder	SPOT peptide array binding signal intensity
IAPIPMPKPNPTHIS	28.5

target: CaBbc1; test: as above
Procedure, shortened: as §1

Binder	SPOT peptide array binding signal intensity
IAPIPMPKPNPTHIS	≤ 0

target: CaBem1-D1; test: as above
Procedure, shortened: as §1

Binder	SPOT peptide array binding signal intensity
IAPIPMPKPNPTHIS	48.5

target: CaBzz1-D1; test: as above
Procedure, shortened: as §1

Binder	SPOT peptide array binding signal intensity
IAPIPMPKPNPTHIS	≤ 0

target: CaBzz1-D2; test: as above
Procedure, shortened: as §1

Binder	SPOT peptide array binding signal intensity
IAPIPMPKPNPTHIS	9.75

target: CaCyk3; test: as above
Procedure, shortened: as §1

Binder	SPOT peptide array binding signal intensity
IAPIPMPKPNPTHIS	≤ 0

target: CaFus1; test: as above
Procedure, shortened: as §1

Binder	SPOT peptide array binding signal intensity
IAPIPMPKPNPTHIS	170

target: CaHof1; test: as above
Procedure, shortened: as §1

Binder	SPOT peptide array binding signal intensity
IAPIPMPKPNPTHIS	0.5

target: CaHse1; test: as above
Procedure, shortened: as §1

Binder	SPOT peptide array binding signal intensity
IAPIPMPKPNPTHIS	33.8

target: CaLsb1; test: as above
Procedure, shortened: as §1

Binder	SPOT peptide array binding signal intensity
IAPIPMPKPNPTHIS	≤ 0

target: CaLsb4; test: as above
Procedure, shortened: as §1

Binder	SPOT peptide array binding signal intensity
IAPIPMPKPNPTHIS	51

target: CaMyo5; test: as above
Procedure, shortened: as §1

Binder	SPOT peptide array binding signal intensity
IAPIPMPKPNPTHIS	3

target: CaNbp2; test: as above
Procedure, shortened: as §1

Binder	SPOT peptide array binding signal intensity
IAPIPMPKPNPTHIS	430

target: CaRvs167; test: as above
Procedure, shortened: as §1

Binder	SPOT peptide array binding signal intensity
IAPIPMPKPNPTHIS	≤ 0

target: CaRvs167-3; test: as above
Procedure, shortened: as §1

Binder	SPOT peptide array binding signal intensity
IAPIPMPKPNPTHIS	≤ 0

target: CaSho1; test: as above
Procedure, shortened: as §1

Binder	SPOT peptide array binding signal intensity
IAPIPMPKPNPTHIS	305

target: CaSla1-D1-D2; test: as above
Procedure, shortened: as §1

Binder	SPOT peptide array binding signal intensity
IAPIPMPKPNPTHIS	58.5

target: CaSla1-D3; test: as above
Procedure, shortened: as §1

Binder	SPOT peptide array binding signal intensity
IAPIPMPKPNPTHIS	52.5

target: ScAbp1; test: as above
Procedure, shortened: as §1

Binder	SPOT peptide array binding signal intensity
IAPIPMPKPNPTHIS	≤ 0
